In ChEMBL document CHEMBL4513216, “Probing the Open Global Health Chemical Diversity Library for Multistage-Active Starting Points for Next-Generation Antimalarials” (ACS Infect Dis, 2020):
Out of some 69,000 compounds screened, about 8,600 (12%) showed an effect of 50% or more. The entries come from a sample that favours strong results as a whole.

These compounds were tested on Plasmodium berghei (assay: Screen against P. berghei liver stage (PbLuc), transformed with Luciferase, at 10uM). Conditions: tested at 10 uM.
Assay type: functional, HepG2
CC(C(=O)NCCc1ccc2c(c1)OCCO2)n1cncn1 (configuration not stated) gave an INHIBITION of 35.4%.
Work on COc1ccc2c(c1)OCC(Cc1ccc(N(C)C)nc1)C2 (configuration not stated) yielded an INHIBITION of 14.9%.
Cc1cc(-c2cccc3c2CCNC3)cnc1-n1cnnc1 showed an INHIBITION of 26.4%.
CCCN1CCC(Cc2noc(-c3cc4cccnc4nc3C)n2)CC1 gave an INHIBITION of 12.9%.
CC(C)c1noc(-c2ccc(NC(=O)NCC(O)C(C)C)cc2)n1 (configuration not stated) showed an INHIBITION of -132%.
Work on CCN(CC)c1ncc(CNC2CCc3nc(C)nn3C2)s1 (configuration not stated) yielded an INHIBITION of 4.22%.
CC(CNC(=O)N1CCN(CC(F)F)CC1)Cc1cccs1 (configuration not stated) gave an INHIBITION of -13.2%.
Compound CC(C)c1cc(CN2CCC(CC(=O)O)CC2)no1 has an INHIBITION of 53%.
CC(NCc1cccc(Cl)c1)c1ccc(OCC(=O)NC2CC2)cc1 (configuration not stated) showed an INHIBITION of 13.3%.
COCCN1C[C@@H]2CN(c3ncccn3)C[C@@H]2C1=O was tested, and the INHIBITION was -14.6%.
CC(NC(=O)N1CCN(c2ccccc2O)CC1)c1nncn1C (configuration not stated) was tested, and the INHIBITION was -1.14%.
COCCN1CCC2(CC1)CC(N1CCOCC1)c1ccc(C)cc12 (configuration not stated) gave an INHIBITION of 48.4%.
Compound O=C(c1cnc(-c2ncccn2)s1)N1CCCC(n2cccn2)C1 (configuration not stated) has an INHIBITION of 21%.
For COCCN1CCN(c2cc(OC)ncn2)Cc2ccc(C)nc21, the INHIBITION was 30.3%.
For CC(=O)N1CCO[C@@H]2CN(C(=O)c3ccc4ncccc4c3)CC[C@@H]2C1, the INHIBITION was 49.1%.
In the case of CCN(CC)CCCNC(=O)C(C)n1cc(Br)cn1 (configuration not stated), the INHIBITION is reported as -1.33%.
O=C(CCn1nc(C(=O)Nc2ccccc2)ccc1=O)Nc1nccs1 showed an INHIBITION of 13.1%.
O=C(c1ccccc1)N(CC1CC1)c1cccnc1 was tested, and the INHIBITION was 39.7%.
Compound COc1cccc2c1OCC(NCc1cnn(-c3ccccc3F)c1)C2 (configuration not stated) has an INHIBITION of 53.8%.
Work on CN(C)c1nccc(C2CN(C(=O)CO)C2)n1 yielded an INHIBITION of 1.5%.
c1cncc(CN2CCO[C@@H]3CN(Cc4ccoc4)CC[C@@H]3C2)c1 gave an INHIBITION of 50.9%.
Compound c1cc(CNCc2ccnc(N3CCOCC3)c2)c2c(c1)OCCO2 has an INHIBITION of 9.48%.
CN(C)CC(NC(=O)c1ccn(C)c(=O)c1)c1ccccc1 (configuration not stated) gave an INHIBITION of 4.34%.
With CC(C)C(=O)N1CCC2(CC1)NC(=O)c1ccccc12 the INHIBITION was 39.3%.
Compound O=C(NCCCC(=O)N1Cc2ccccc2C1)NCc1nccs1 has an INHIBITION of 39.7%.
For Cc1ccc([C@@H]2CN(S(=O)(=O)c3ccccc3)C[C@H]2N(C)C)cc1, the INHIBITION was 0.818%.
CCc1nnc(C(C)N2CCN(CCC(C)(C)C)CC2)o1 (configuration not stated) was tested, and the INHIBITION was 62.4%.
Cc1cccc(C2(CNC(=O)C(C)S(C)(=O)=O)CCCC2)c1 (configuration not stated) showed an INHIBITION of 2.39%.
Compound COCc1cc(CN(C)C(=O)CCC(=O)Nc2cc(C)ccc2F)n[nH]1 has an INHIBITION of 34.4%.
For COc1cn(CC(=O)N2CCC(c3ccccc3)CC2)c(C)cc1=O, the INHIBITION was 12.4%.
Cc1ccc(CNC(=O)N2CCCC(NS(C)(=O)=O)C2)cc1 (configuration not stated) was tested, and the INHIBITION was 9.64%.
CCN1CCN(c2ccc(CNC(=O)c3ccc(Cl)o3)cn2)CC1 showed an INHIBITION of 57.2%.
Compound O=c1[nH]c2nc(NCC3CCCO3)ncc2c(=O)n1-c1ccc(F)cc1 (configuration not stated) has an INHIBITION of 88.8%.
Compound COCC1CN(C(=O)c2cccn2C)Cc2nccn2C1 (configuration not stated) has an INHIBITION of 42.1%.
For COC(=O)c1ccc(NC(=O)CCNCc2ccco2)cc1, the INHIBITION was 36.5%.
CC(C)(C)c1nc(CN2CCOC(Cn3cccn3)C2)no1 (configuration not stated) was tested, and the INHIBITION was -29.1%.
In the case of CN(C)C(=O)N1C[C@H]2CC[C@@H](C1)N(Cc1nnc(-c3ccco3)o1)C2, the INHIBITION is reported as 11.6%.
Compound CC(C)N1CC(c2ccnc(Nc3nccs3)n2)C1 has an INHIBITION of 29.49%.
Compound Cc1nc(N2CCOCC2)nc2c1CCN(C(=O)C1(C#N)CC1)CC2 has an INHIBITION of 30.3%.
In the case of COc1cccc(-c2c[nH]c(C)n2)c1F, the INHIBITION is reported as -114%.
With COCCNC(=O)c1cc(C(C)C)nc(N2CCCCC2)n1 the INHIBITION was 52.4%.
Compound O=C(Cc1ccc2c(c1)CCO2)N1CCN(c2ccccn2)CC1 has an INHIBITION of -13.5%.
For CC1(c2ncc(CN3CCN(c4ncccn4)CC3)cn2)CCCCO1 (configuration not stated), the INHIBITION was 23.15%.
With Cc1oc(C(C)C)cc1C(=O)N1C[C@@H]2CC[C@H]1CN(S(=O)(=O)N(C)C)C2 the INHIBITION was -19.5%.
Compound CCO[C@@H]1CCN(C(=O)c2ccc[nH]2)[C@@H]1Cc1cccnc1 has an INHIBITION of 36.9%.
With COCC(=O)N1CCCC1c1cccc(Nc2ncc(C)s2)n1 (configuration not stated) the INHIBITION was 42.4%.
In the case of COc1cccc(CNc2c(C)nn(C(C)C)c2C)c1, the INHIBITION is reported as 31.3%.
For Cc1n[nH]c(C)c1CCc1nc(C2CC2)n[nH]1, the INHIBITION was 50.7%.
With CC(CN1CCOCC1)NC(=O)N1CCCC1 (configuration not stated) the INHIBITION was -15%.
Compound CCOc1cc(C)nc(N2CCN(C(=O)c3cscn3)CC2)n1 has an INHIBITION of 15.3%.
Cc1cccnc1CNCC1(O)CCCN(CC2CCCCC2)C1=O (configuration not stated) showed an INHIBITION of 15.1%.
With CCn1cnnc1C1CCN(C(=O)c2cc(C)n(CC)c2C)CC1 the INHIBITION was -10.6%.
Compound Cc1ccc(C(=O)N2C[C@@H](N3CCN(C)CC3)[C@H]3OCCC[C@H]32)cn1 has an INHIBITION of 10.4%.
Work on c1ccc(-c2nc3c(c(NCCn4cccc4)n2)CCNCC3)nc1 yielded an INHIBITION of 66.5%.
For CN(CC1CCN(c2ccccc2)C1)c1ccc(Cn2ccnc2)cn1 (configuration not stated), the INHIBITION was 74.9%.
COc1ccccc1-n1nc(-c2ccco2)n(CC(=O)NC(C)C)c1=O gave an INHIBITION of 45.6%.
CN(C)CCCNC(=O)C1CC(=O)N(c2n[nH]c3cccc(F)c23)C1 (configuration not stated) was tested, and the INHIBITION was 14.6%.
CNC(=O)N1CC[C@@H]2CN(Cc3ccccc3)S(=O)(=O)[C@@H]2CC1 showed an INHIBITION of 23.1%.
c1ccc(CNc2cc(C3CCCNC3)ccn2)nc1 (configuration not stated) was tested, and the INHIBITION was 7.775%.
Compound Cc1nc(CN(Cc2ccc3c(c2)OCCO3)C2CCCC2)no1 has an INHIBITION of -31.8%.
Work on CC(C)C(=O)N1CCC[C@]2(C(=O)N(C)C)CN(c3ccccn3)C[C@@H]2C1 yielded an INHIBITION of -28%.
With CCN(Cc1ccncc1)C(=O)C(C)n1ccnc1C(C)C (configuration not stated) the INHIBITION was 10.3%.
Cn1cc(-c2ncc3c(c2C(=O)O)CCN(CC2CCOC2)C3)cn1 (configuration not stated) showed an INHIBITION of 17.7%.
Cn1cc(C(=O)N[C@@H]2CN(Cc3cccs3)[C@@H]3CCCO[C@@H]32)cn1 showed an INHIBITION of 15.1%.
In the case of Cc1ncc(CN2CCN(C(=O)N(C)C)[C@@H]3CS(=O)(=O)C[C@@H]32)cn1, the INHIBITION is reported as 31.6%.
Work on Cc1cnn(CC2CCCN2C(=O)CCc2c(C)nn(C)c2C)c1 (configuration not stated) yielded an INHIBITION of 0.825%.
In the case of Cn1nc(-c2ccccc2)c(Cl)c1C(=O)O, the INHIBITION is reported as 46.1%.
CCN(Cc1ccc2c(c1)OCCO2)C(=O)Cn1cccnc1=O gave an INHIBITION of 37.9%.
Cc1ccc(CN[C@@H]2COC[C@H]2c2ccc(F)cc2)cc1C was tested, and the INHIBITION was 49%.
For Cc1nc(CN2CCO[C@@H]3CN(C(=O)CC4CC4)C[C@@H]3C2)cs1, the INHIBITION was 9.63%.
Compound CCN1CCn2cc(CNC(=O)c3cnn(C)c3)nc2C1 has an INHIBITION of -18.4%.
CNC(=O)N1Cc2cc(F)ccc2C2(CCN(C)CC2)C1 showed an INHIBITION of 21.6%.
For Cc1ccc(C(=O)N2C[C@@H]3CC[C@H]2CN(S(=O)(=O)N(C)C)C3)c(O)c1, the INHIBITION was 24.7%.
With CCCn1cc(NC(=O)c2ccncc2)ccc1=O the INHIBITION was 50.8%.
CCC(C)CS(=O)(=O)NC(=O)C1CC1 (configuration not stated) showed an INHIBITION of 2.39%.
With O=C1C(n2nnc(-c3ccsc3)n2)CCN1CC(F)(F)F (configuration not stated) the INHIBITION was -35.9%.
CCOc1nc2cnccc2n(CC(=O)Nc2ccccc2OC)c1=O gave an INHIBITION of -1.45%.
With CCc1c(NCc2ccc(F)cc2)cnn1CC(C)C the INHIBITION was 22.6%.
Work on Cc1ccc(NC2CCN(C(=O)CCc3c(C)noc3C)CC2)nn1 yielded an INHIBITION of 7.12%.
With CCc1ncc(C(=O)NCCN2CCNC2=O)cn1 the INHIBITION was 22.285%.
c1cnc(N2CCC(OCCN3CCCCC3)C2)nc1 (configuration not stated) showed an INHIBITION of 40.6%.
For O=S1(=O)CCC(N(Cc2nc3ccccc3o2)Cc2cccs2)C1 (configuration not stated), the INHIBITION was -32.5%.
Cc1cc(=O)n2c3c(cc(S(=O)(=O)NC4CC4)cc13)CCC2 was tested, and the INHIBITION was 49.45%.
O=C(c1cccs1)N1CCCC(c2cc(C(F)F)n3ncnc3n2)C1 (configuration not stated) was tested, and the INHIBITION was 40%.
O=C(C1CCOC1)N1CC[C@@H](O)[C@@H]1Cc1ccccc1 (some centres not stated) showed an INHIBITION of 10.7%.
For O=C(CC1C=CCC1)N1CCc2ncnc(NCc3ccon3)c2CC1 (configuration not stated), the INHIBITION was 34.5%.
In the case of O=C(NCc1cc[nH]n1)NCC(O)c1ccc(F)c(F)c1 (configuration not stated), the INHIBITION is reported as -48.4%.
NC(=O)c1cc(C2CCCN(CCc3ccc4c(c3)CCO4)C2)n[nH]1 (configuration not stated) was tested, and the INHIBITION was 74.3%.
Work on CC(C)C1CN(C(=O)c2cn3cc(Cl)cnc3n2)CCCN1CC1CC1 (configuration not stated) yielded an INHIBITION of 60.3%.
CC(C)OCCCNC(=O)c1c(-n2cnnn2)sc2c1CCCC2 was tested, and the INHIBITION was 20.1%.
For CCC(C(=O)N(Cc1ccccc1OC)C1CC1)n1cccn1 (configuration not stated), the INHIBITION was 61%.
Compound O=C(Nc1ccccc1)C1=NOC2(CCCN(C(=O)N3CCCC3)C2)C1 (configuration not stated) has an INHIBITION of -8.28%.
Compound O=C1[C@@H]2CN(c3ncc(Cl)cc3F)C[C@]2(C(=O)O)CN1CC1CC1 has an INHIBITION of -5.19%.
Work on CN(CCC(=O)N1CCc2sccc2C1)Cc1ccc2c(c1)OCCO2 yielded an INHIBITION of -7.35%.
Compound COc1ccc(C(=O)N2CCC3(CC2)c2ccccc2[C@@H](N)[C@@H]3O)cc1 has an INHIBITION of 66.55%.
COc1ccc2c(c1)OCC(CNC(=O)CCc1c(C)n[nH]c1C)C2 (configuration not stated) was tested, and the INHIBITION was 35%.
With Cc1ccccc1CN1CCN(c2ncnc3c2NC(=O)CN3)CC1 the INHIBITION was -4.76%.
In the case of CC(CCNC(=O)NCCNc1cnccn1)c1ccccc1 (configuration not stated), the INHIBITION is reported as -10.4%.
With CCn1cc2[nH]c(OC)c(CNC(=O)C3CCCN(C)C3)cc-2c1=O (configuration not stated) the INHIBITION was 34.4%.
With O=C(Cn1nc(-c2ccc(F)cc2)oc1=O)NCC1CCCO1 (configuration not stated) the INHIBITION was -36.1%.
Cc1c(C(=O)N2CCC(N3CCCCC3)CC2)n(C)c2ccc(Cl)cc12 was tested, and the INHIBITION was 69.3%.
For Cc1cnn(CC2CN(CCCS(=O)(=O)N(C)C)CCO2)c1 (configuration not stated), the INHIBITION was 77.8%.
CN(C)C(=O)CO[C@H]1CN(Cc2cccc(F)c2)[C@@H]2CCCO[C@H]12 gave an INHIBITION of 43.1%.
For CCn1c(C2CCNCC2)nn(CCCc2ccccc2)c1=O, the INHIBITION was 52.1%.
For O=C(O)C1CC2(CCN(c3nccc4ccccc34)CC2)CN1 (configuration not stated), the INHIBITION was 93.1%.
O=C(O)c1cc(N2C[C@H](NC(=O)C3CCOCC3)[C@@H](C3CC3)C2)ccn1 showed an INHIBITION of 3.68%.
Compound COc1ccc(N(c2ccccc2)c2ccc(C(=O)O)s2)cc1 has an INHIBITION of 66.4%.
